Screens deposited in PubChem BioAssay by Center for Chemical Genomics, University of Michigan.
Dicer processing = blocks human Dicer maturation of pre-miR-21; z-score at 25 µM; cat-ELCCA pre-miR-21 Dicer processing, chemiluminescence; active compounds read high; Q9UPY3; 6% of 47,000 active; in the data active = z-score above about 3, passing the limit was not always enough;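 also: plate controls were vehicle for no effect and no enzyme for full effect; higher signal means more uncleaved substrate so more Dicer inhibition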
Target sequence (Q9UPY3 whole entry, looked up): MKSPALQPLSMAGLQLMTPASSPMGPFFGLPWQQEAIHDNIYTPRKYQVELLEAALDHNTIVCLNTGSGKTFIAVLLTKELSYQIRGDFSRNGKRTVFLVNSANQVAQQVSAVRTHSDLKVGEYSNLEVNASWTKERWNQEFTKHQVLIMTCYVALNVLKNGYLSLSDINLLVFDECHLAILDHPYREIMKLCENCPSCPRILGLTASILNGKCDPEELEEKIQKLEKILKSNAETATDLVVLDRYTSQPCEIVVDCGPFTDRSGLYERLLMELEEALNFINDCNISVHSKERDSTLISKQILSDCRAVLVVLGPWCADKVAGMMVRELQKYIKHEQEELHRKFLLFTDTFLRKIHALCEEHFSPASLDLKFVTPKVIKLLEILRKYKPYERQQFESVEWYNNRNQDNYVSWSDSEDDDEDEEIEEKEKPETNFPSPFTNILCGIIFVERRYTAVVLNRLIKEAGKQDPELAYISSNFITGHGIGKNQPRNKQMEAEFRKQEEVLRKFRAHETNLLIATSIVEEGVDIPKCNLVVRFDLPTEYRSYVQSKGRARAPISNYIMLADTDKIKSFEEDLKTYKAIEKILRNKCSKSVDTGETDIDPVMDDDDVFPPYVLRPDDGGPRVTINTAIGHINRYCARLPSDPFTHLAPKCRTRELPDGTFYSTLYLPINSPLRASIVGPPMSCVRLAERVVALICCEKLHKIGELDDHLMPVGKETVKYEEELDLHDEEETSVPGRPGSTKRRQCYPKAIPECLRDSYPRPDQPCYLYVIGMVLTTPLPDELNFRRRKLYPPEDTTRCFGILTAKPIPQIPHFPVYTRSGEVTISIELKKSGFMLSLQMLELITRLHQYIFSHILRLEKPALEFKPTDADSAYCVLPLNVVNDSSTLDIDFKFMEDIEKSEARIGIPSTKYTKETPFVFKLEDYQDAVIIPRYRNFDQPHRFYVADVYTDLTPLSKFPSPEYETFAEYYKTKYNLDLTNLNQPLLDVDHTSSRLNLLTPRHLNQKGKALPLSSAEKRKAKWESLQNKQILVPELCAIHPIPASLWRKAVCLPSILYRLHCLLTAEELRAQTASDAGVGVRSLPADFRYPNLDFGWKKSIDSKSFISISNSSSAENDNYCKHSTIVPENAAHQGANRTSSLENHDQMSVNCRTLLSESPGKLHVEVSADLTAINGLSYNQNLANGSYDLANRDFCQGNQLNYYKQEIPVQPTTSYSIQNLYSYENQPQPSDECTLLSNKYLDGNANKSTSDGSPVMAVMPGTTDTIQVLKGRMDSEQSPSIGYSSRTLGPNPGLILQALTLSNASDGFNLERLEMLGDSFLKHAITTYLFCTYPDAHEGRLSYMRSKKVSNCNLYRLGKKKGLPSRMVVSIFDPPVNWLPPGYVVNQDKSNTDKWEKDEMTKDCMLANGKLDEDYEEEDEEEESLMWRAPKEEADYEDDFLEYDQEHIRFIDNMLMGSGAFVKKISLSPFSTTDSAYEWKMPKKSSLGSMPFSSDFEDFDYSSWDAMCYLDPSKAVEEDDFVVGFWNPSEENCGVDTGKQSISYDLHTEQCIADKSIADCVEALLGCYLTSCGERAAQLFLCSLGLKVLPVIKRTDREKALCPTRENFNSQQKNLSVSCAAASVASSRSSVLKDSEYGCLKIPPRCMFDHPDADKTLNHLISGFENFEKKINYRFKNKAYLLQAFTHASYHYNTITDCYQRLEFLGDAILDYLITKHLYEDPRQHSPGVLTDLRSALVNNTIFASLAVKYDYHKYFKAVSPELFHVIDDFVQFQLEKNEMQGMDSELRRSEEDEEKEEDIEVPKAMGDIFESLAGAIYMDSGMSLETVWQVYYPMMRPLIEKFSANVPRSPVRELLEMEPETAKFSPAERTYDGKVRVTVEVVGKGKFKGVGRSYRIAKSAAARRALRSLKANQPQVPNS
Starred values were filed as active, the others as inactive. The full list was thinned out, with hits kept by preference.

SMILES	Dicer processing
COc1ccccc1OCc1nc2c3c4c(sc3ncn2n1)CCCCC4	-0.5
CCCn1c(NCc2ccncc2)nc2ccccc21	1.3
C=CCN=C(NNC(=O)c1c(C)nc2cc(C)ccn12)SCC(=O)OCC	-1.8
CCOC(=O)CSc1sc(C(=O)OCC)c(-c2ccc(Cl)cc2)c1C#N	-2
NS(=O)(=O)c1ccc2c(c1)C(=O)c1cc(S(N)(=O)=O)ccc1-2	-0.51
COc1ccc(N2C(=O)CC(N3CCN(c4ccccn4)CC3)C2=O)cc1 (centres undefined)	1.6
O=C(Oc1ccc(-c2nnco2)cc1)N1CCCCC1	-0.89
Cc1cc(=O)[nH]c(SCc2ccc(/C=C/c3c(F)cccc3Cl)cc2)n1	1.3
O=C(O)c1cccnc1	1.2
O=C(O)c1ccc(Nc2nc(-c3ccccc3)c3ccccc3n2)cc1	-0.14
Cc1ccc(-c2ccc(CCC(=O)O)n2Cc2ccco2)cc1	-0.12
CN1CNc2c(c(=O)n(C)c(=O)n2C)C1	-2.5
N#C/C(=C\Nc1ccc(Cl)cn1)S(=O)(=O)c1ccccc1	3.2*
Cc1ccc(S(=O)(=O)/C=C/C#N)cc1	-0.46
O=[N+]([O-])c1cccc(C2N(c3ccccc3)CCN2c2ccccc2)c1	-0.07
COc1ccc(-c2cnc(NCc3cc(Br)ccc3F)n2C)cc1	-1.2
CN1C2CC(OC(=O)[C@H](CO)c3ccccc3)CC1C1OC12 (some centres undefined)	-0.93
CC1=C(C(=O)OC(C)C)C(c2coc3ccc(C)cc3c2=O)C2=C(CC(c3cccs3)CC2=O)N1 (centres undefined)	2.5
CCc1ccccc1N1CC(O)=C(c2nc3ccccc3s2)C1=N	1.8
CC(O)Cn1c(N(Cc2ccccc2)Cc2ccccc2)nc2c1c(=O)n(C)c(=O)n2C (centres undefined)	-0.96
Cc1ccc(S(=O)(=O)/C(=N/Nc2cc(Cl)cc(Cl)c2)[N+](=O)[O-])cc1	-0.65
Cc1cc(C(=O)O)c(C)n1-c1ccc(Cl)cc1	1.3
Cc1ccccc1N/C=C(\C#N)C(=O)c1cc(C(C)(C)C)oc1C	-0.54
COCCCn1c(SCC(=O)NN)nnc1-c1ccc(C(F)(F)F)cc1	-1.6
COc1ccc(/C=C2/N=C(C)OC2=O)cc1	-0.48
SMILES	Dicer processing
O=C(Nc1cccnc1)c1cc2n(n1)C(C(F)(F)F)CC(c1ccc(Br)cc1)N2 (centres undefined)	4.7*
COCCNC(=O)c1cc2nc3c(c(C(F)(F)F)n2n1)CCc1ccccc1-3	3.2*
Cc1cc(=O)oc2n[nH]c(CSc3ccc(Cl)cc3)c12	-3
N#Cc1cnn(-c2ccccc2)c1NC(=O)CN(Cc1ccccc1)Cc1ccccc1	2.7
S=c1[nH]nc2nc3c4ccccc4c4ccccc4c3nn12	4.9*
O=C1C(=O)N(Cc2ccc(CN3C(=O)C(=O)c4ccccc43)cc2)c2ccccc21	3*
Clc1ccc2oc(-c3ccccn3)nc2c1	0.34
CCOC(=O)Cc1csc(NC(=O)c2ccc(F)cc2)n1	-1.7
O=S(=O)(Nc1ccc(N2CCCCC2)cc1)c1cc(S(=O)(=O)c2ccccc2)cs1	5.3*
Nc1nc(-c2ccc(Cl)cc2)cs1	-4.2
C=CCOc1ccc(C2CC(=O)Nc3n[nH]c(-c4ccccc4)c32)cc1OC (centres undefined)	0.99
Cc1cccc(Nc2nc(-c3ccncc3)cs2)n1	2.1
COc1ccccc1NC(=O)CSC1=NCCS1	4.2*
COc1ccc(Br)c(C(=O)NNC(N)=S)c1	0.44
CC(C)(C)c1ccc(-c2ncc(-c3cccc([N+](=O)[O-])c3)s2)cc1	0.03
c1ccc(C2Nc3cccc4cccc(c34)N2)cc1	6.2*
CCOC(=O)CN(C(=O)COc1nc(C)cc(C)c1C#N)c1cccc(C(F)(F)F)c1	2.2
COc1ccccc1N1CCN(Cc2ccc3ccccc3c2)CC1	1.9
O=C(OCCN1CCCCC1)c1cccs1	3.7*
CCc1ccc(CC)c(S(=O)(=O)Nc2ccc3oc(=O)sc3c2)c1	7.8*
O=C(Nc1ccc(C(F)(F)F)cc1)C1CCc2ccccc2O1 (centres undefined)	-1.8
N#Cc1nc(-c2ccc(F)cc2)oc1NCCN1CCOCC1	-0.77
COC(=O)c1sc(N2CCCCC2)c(C#N)c1N	29*
CCCn1nc(Oc2nc(NCC)nc(NC(C)C)n2)ccc1=O	0.47
Oc1ccccc1/C=N/Nc1nnc2c(n1)[nH]c1ccccc12	3.4*
SMILES	Dicer processing
Oc1c(CN2CCN(Cc3ccc4cccnc4c3O)CC2)ccc2cccnc12	-1.4
O=C(c1cnn2c(C(F)F)cc(-c3ccccc3)nc12)N1CCSCC1	-0.6
O=C(Cn1cccc(C(F)(F)F)c1=O)c1ccc(Cl)cc1	17
CCOC(=O)c1cnc2c(c(C3CC3)nn2C)c1N1CCOCC1	2.5
Cc1cc(Nc2ccccc2C)c2cccc(C)c2n1	-1.1
Cc1cc(C)cc(NS(=O)(=O)c2cccc3cccnc23)c1	-0.31
Cc1cc(C)n(NC(=S)NC2CCCCC2)c(=O)c1C#N	-0.82
Nc1ncc(S(=O)(=O)Cc2cccs2)c(N)n1	-0.07
O=[N+]([O-])c1ccc(Sc2ccc(Cl)cc2)c(-c2ccn[nH]2)c1	0.98
COc1ccc(S(=O)(=O)NC2CCSC2=O)cc1 (centres undefined)	3.7*
CC(=O)c1ccc(-c2c(Cl)cc(Cl)cc2Cl)o1	-0.22
Cc1sc2c(c1C)C(=O)CS(=O)(=O)N2C	1
CC(C)c1ccc(NC(=S)NN(C)C)cc1	2.9
C=CCOc1cccc(C(Nc2ccccn2)c2ccc3cccnc3c2O)c1 (centres undefined)	7.3
O=C1Nc2ccc(Br)cc2/C1=N\N=C\c1ccc(Cl)c(Cl)c1	1.1
CCOC(=O)C1=NN(c2ccc(OC)cc2)C2C(=O)N(c3ccccc3)C(=O)C12 (centres undefined)	4.7*
Cc1nc2ccccc2n1CCN1CCCCC1	-0.5
O=C1CSc2nc(-c3ccccc3)c(-c3ccccc3)n21	-0.62
COc1ccc(C2Nc3cc(C)ccc3O2)cc1OC (centres undefined)	1.1
CC(C)(CCCCC(C)(C)C(=O)O)C(=O)O	0.02
O=C(Oc1ccc(OC(=O)c2ccncc2)cc1)c1ccncc1	0.9
CCOc1ccc(N2CCCCn3c2nc2c3c(=O)[nH]c(=O)n2C)cc1	-1.5
Cc1ccc(CNC(=S)N(C)C)cc1	-0.69
CC1=N/C(=C/c2ccc(C)cc2)C(=O)O1	1.3
COc1ccc2nc(C)cc(N3CCOCC3)c2c1	-0.9
SMILES	Dicer processing
CCCC(Nc1ncnc2ccccc12)C(=O)O (centres undefined)	0.39
Cc1ccc2c(c1)-c1cc(C)nn1C(c1ccc3c(c1)OCO3)N2 (centres undefined)	1.2
Fc1ccc(/C=N/Nc2nnc3c(n2)[nH]c2ccccc23)cc1	-0.21
COc1ccc(OC)c2nc3c(nc12)C(=O)c1ccccc1-3	-2.2
CC1=C(C(=O)OC2CCCC2)C(c2coc3ccccc3c2=O)C2=C(CCCC2=O)N1 (centres undefined)	2.4
CCOC(=O)C1=C(C(=O)OCC)SC(=C2C(=S)C(C)(C)N(C(C)=O)c3cc(C)ccc32)S1	3.4*
COCCNc1oc(-c2ccc(F)cc2)nc1C#N	-4
Cc1cc2oc3c(c(=O)c2cc1C)C(c1cccc(O)c1)N(c1nccs1)C3=O (centres undefined)	0.19
CCCN1C(=O)C(O)(CC(=O)c2ccc3c(c2)OCO3)c2cc(Br)ccc21 (centres undefined)	2.8
CO/C(N)=N/C(=S)Nc1ccccc1	-0.79
O=c1n(Cc2ccc(Cl)cc2Cl)c2ccccc2n1Cc1ccc(Cl)cc1Cl	-1.9
CCOC(=O)c1nn(-c2ccc(OC)cc2)c(=O)c(C#N)c1C	-0.37
CCOC(=O)c1cnn2c1nc(N1CCOCC1)c1ccccc12	0.55
Cc1ccc(-c2cnc(NCc3ccc(Br)cc3)n2C)cc1	3.3*
COc1ccc(Nc2nc(NC(=O)Nc3ccc(Cl)cc3)n[nH]2)cc1	10*
O=C(Cc1c(F)cccc1Cl)NC(=O)Nc1ccc(F)c(Cl)c1	3.9*
